Assay results as given in PubChem BioAssay AID894 (National Center for Advancing Translational Sciences (NCATS), 2007).
“And” between values parts separate entries of the source, which are not always exact repeats. Equal entries are not always repeated. About 6,500 (4.3%) of roughly 150,000 compounds were called active. Not shown: some 12% with an inconclusive outcome. For the sample, actives were picked, then their nearest neighbours and some compounds at random. Some compounds were tested as several samples or in several runs, with calls that do not always agree. Values without a mark were called inactive. Calls follow the shape of the dose curve; as a rule, active = well fitted inhibition curve with a large enough effect (not every such curve was filed as active); inconclusive = small, poorly fitted or top-dose-only effect, or another doubt; inactive = no such curve, though single readings can be large or run the other way.

target: 15-hydroxyprostaglandin dehydrogenase [NAD(+)] (Homo sapiens) (UniProt P15428); assay: qHTS Assay for Inhibitors of HPGD (15-Hydroxyprostaglandin Dehydrogenase); conditions: purified HPGD, NADH fluorescence kinetic, PGE2 substrate; activity change, negative = inhibition: stronger effect = lower value
Method in brief: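 20 nM HPGD preincubated 15 min at room temperature with compound in 50 mM Tris-HCl pH 8, 0.01% Tween 20. Started with 1 mM NAD+ and 30 uM prostaglandin E2; NADH fluorescence (360/450 nm) read 5 times over 30-s intervals, last minus first.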
% is scaled to controls: 0 for no effect and ±100 for the full control effect; potency is read from the fitted curve at half-maximal effect.

Sequence of 15-hydroxyprostaglandin dehydrogenase [NAD(+)] (Homo sapiens) (P15428 whole entry, looked up): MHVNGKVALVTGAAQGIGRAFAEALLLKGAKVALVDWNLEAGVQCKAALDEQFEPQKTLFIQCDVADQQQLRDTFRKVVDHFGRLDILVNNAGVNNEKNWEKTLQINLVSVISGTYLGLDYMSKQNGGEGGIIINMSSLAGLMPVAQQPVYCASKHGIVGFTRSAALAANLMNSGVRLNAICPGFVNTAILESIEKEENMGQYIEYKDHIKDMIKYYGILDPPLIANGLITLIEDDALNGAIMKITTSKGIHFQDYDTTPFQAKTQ

Compound | activity change, negative = inhibition | Potency
COc1ccc(/C=C/C(=O)NC(=S)NN2CCCCC2c2cccnc2)cc1 (centres undefined) | -29.9% | 
COc1ccc(NS(=O)(=O)c2ccc(NC(=S)NC(=O)CC(C)C)cc2)cc1 | -14.4% | 
COc1ccc(N(C(=O)c2cccnc2)S(=O)(=O)c2ccc3c(c2)n(C)c(=O)n3C)cc1 | -4.39% | 
CCOC(=O)c1cc2n(c1N)-c1ccccc1C2=O |  | 31.6 µM (active)
COc1ccc(-c2nc(CS(=O)CC(=O)N3CCc4ccccc4C3)c(C)o2)cc1 (centres undefined) | -23.2% | 
CCCc1cc(=O)[nH]c(SCC(=O)OCc2ccccc2)n1 | -12.3% | 
CCOC(=O)/C(=N\Nc1cc(Cl)ccc1Cl)N1CCN(C)CC1 | -8.38% | 
Cc1ccc(C2CC(=O)NC(SCC(=O)OCc3ccccc3)=C2C#N)o1 (centres undefined) | -25.8% | 
Cc1cc(F)ccc1S(=O)(=O)N1CCCOC1CNC(=O)C(=O)NCCC1=CCCCC1 (centres undefined) | -6.01% | 
O=C(NCc1ccco1)c1cc2sccc2n1Cc1ccc(F)cc1 |  | 17.8 µM (active)
CN(C)C(CNC(=O)c1ccc(S(=O)(=O)NCc2ccco2)cc1)c1ccccc1 (centres undefined) | -10.1% | 
CCCc1nnc(NC(=O)CN2C(=O)c3ccccc3S2(=O)=O)s1 |  | 14.1 µM (active)
COc1ccc(C(C(=O)NC2CCCCC2)N(C(=O)CCl)c2ccccc2Cl)cc1 (centres undefined) | -4.95% | 
O=c1onc(-c2cccs2)n1Cc1ccccc1 | -5.59% | 
Cc1c(NC(=S)Nc2ccccc2)c(=O)n(-c2ccccc2)n1C | -3.36% | 
CC(C)c1ccc(Nc2ncccc2C#N)cc1 |  | 25.1 µM (active)
Cc1nn(-c2ccccc2)c(C)c1NC(=O)CCl | -8.71% | 
CCCCC/C=C\C/C=C\CCCCCCCCCC(=O)NCC(=O)O | -8.47% | 
CN(C)C(CNC(=O)CCCOc1ccccc1)c1ccco1 (centres undefined) | -16.9% | 
CCc1cccc(CC)c1NC(=S)NCc1ccc2[nH]c(C)cc2c1 | -1.27% | 
Cn1c(=O)c2c(nc(Br)n2CCSc2nc3ccccc3o2)n(C)c1=O |  | 31.6 µM (active)
CCOC(=O)C1CCN(c2ccc(C(=O)O)cc2[N+](=O)[O-])CC1 | -3.84% | 
O=C(Nc1ccc2nc3n(c(=O)c2c1)CCCCC3)c1ccccc1Cl | -20.5% | 
O=C(Nc1nnc(SCc2ccc(Cl)cc2Cl)s1)C1COc2ccccc2O1 (centres undefined) | -24% | 

Compound | activity change, negative = inhibition | Potency
COc1ccc(CCNC(=O)c2ccco2)cc1 | -3.27% | 
CCCCCC(O)c1cccc(OCc2ccc3ccccc3n2)c1 (centres undefined) | -26.2% and -5.68% | 14.1 µM (active)
CCCCC(=O)Nc1ccc(C(=O)Nc2cc(C(F)(F)F)ccc2Cl)cc1 | -6.97% | 
COc1ccc(S(=O)(=O)N2CCCCC2)cc1Br | -1.54% | 
COc1ccc2c(c1)O[C@@H](c1ccc3c(c1)OCO3)[C@H](OC(=O)NCc1ccco1)C2=O | -11.6% | 
Clc1ccccc1CSc1nnc(-c2ccco2)c(-c2ccco2)n1 |  | 12.6 µM (active)
COc1ccc2[nH]cc(CCNc3ncnc4ccc(-c5ccccc5CN(C)C)cc34)c2c1 | -13.3% | 
CCCCN(CC)C(=O)c1ccc2c(c1)OCO2 |  | 12.6 µM (active)
Cc1nn(Cc2ccccc2)c(Cl)c1C(=O)OC1CCOC1=O (centres undefined) |  | 15.8 µM (active)
CCC(C)NC(=O)c1ccc(N2CCC3(CC2)OCCO3)c([N+](=O)[O-])c1 (centres undefined) |  | 39.8 µM (active)
CC(=O)NC1=NN(C(C)=O)C(C)(c2ccc(C)cc2)S1 (centres undefined) | -5.01% | 
C=CCNC(=O)c1csc(-c2ccccc2)n1 |  | 15.8 µM (active)
CC(O)c1nc2ccccc2n1Cc1ccc([N+](=O)[O-])cc1 (centres undefined) | -6.78% | 
O=C(CSc1ccc2nnc(-c3ccccc3)n2n1)N1CCCc2ccccc21 | -22.3% | 
COCCCNC(=O)c1ccc2c(c1)ncn2-c1ccccc1OC |  | 11.2 µM (active)
COc1ccccc1-c1nnc(NC(=O)c2cccc(N3C(=O)CCC3=O)c2)o1 | -9.42% | 
COc1cc(Cl)c(S(=O)(=O)n2cnc(C)c2)cc1Cl | 0.989% | 
Cc1ccc(NC(=O)c2oc(=O)c3ccccc3c2-c2ccccc2)c(C)c1 | -2.46% | 
Cc1cnc(NC(=O)CSc2nnc(-c3ccc(Cl)cc3Cl)n2N)s1 |  | 25.1 µM (active)
CONc1nc2nonc2nc1NOC | -6.28% | 
COc1cc(/C=C(/NC(=O)c2ccc(Cl)cc2Cl)C(=O)O)cc(OC)c1OC | -5.89% | 
COc1ccc(NC(=O)COC(=O)c2ccc(NS(=O)(=O)/C=C/c3ccccc3)cc2)cc1 | -13.7% | 
N/C(=N\OC(=O)CC1CCCCC1)c1ccccc1 | -21.9% | 
Nc1nc(SCC(=O)NNc2c(Cl)cc(Cl)cc2Cl)n[nH]1 |  | 35.5 µM (active)

Compound | activity change, negative = inhibition | Potency
CCCCOc1ccc(C(=O)N/C(=C/C=C/c2ccccc2)C(=O)N2CCOCC2)cc1 | -16% | 
O=C(O)c1cccc(N2C(=O)Nc3ccccc3N2O)c1 | -2.37% | 
Cc1ccccc1-n1c(C)cc(/C=N/NC(=O)c2ccc(CN3CCOCC3)cc2)c1C | -16.5% | 
CC(=O)Nc1ccc(NC(=O)C(C)OC(=O)c2ccccc2C(=O)c2ccc(Cl)c([N+](=O)[O-])c2)cc1 (centres undefined) | -2.62% | 
Cn1cnc([N+](=O)[O-])c1Nc1ccccc1O | -2.73% | 
COc1ccc(N2C(=O)C(CC(=O)Nc3ccc(F)cc3)N(CCc3cccs3)C2=O)cc1 (centres undefined) | -5.46% | 
Cc1ccc(C(=O)OCc2nc(N)nc(Nc3ccccc3C)n2)cc1 | -0.25% | 
c1nc(COc2nsnc2N2CCOCC2)cs1 |  | 31.6 µM (active)
CCCCN(CC)C(=O)c1ccccc1Oc1ccccc1 | -9.66% | 
Cc1ccc2[nH]c(=O)c(CC=C(Cl)Cl)c(C)c2c1 | -6.58% | 
CCC(C)(C(=O)NC1CCCCC1)N(C)C(=O)c1ccc2c(c1)OCO2 (centres undefined) | -0.912% | 
CC(CNC(=O)c1ccc(Br)o1)NC(=O)c1ccc(Br)o1 (centres undefined) | -8.51% | 
Cc1ccccc1-n1nc(C)c2cc(C(=O)NC3CC3)sc21 |  | 22.4 µM (active)
CC(C)=C1SC(N2CCN(c3cccc(C)c3)CC2)=NC1=O | -16.6% | 
Cc1noc(/C=C/N(C)C)c1S(=O)(=O)N1CCCC(C(=O)NCc2ccco2)C1 (centres undefined) | -17.1% | 
CCc1ccc(C2N3CC4([N+](=O)[O-])CN2CC([N+](=O)[O-])(C3)C4(C)C)cc1 (centres undefined) | 2.32% | 
O=C(O)c1c(Br)c(Br)c(Br)c(Br)c1C1c2ccc(O)cc2Oc2cc(O)ccc21 |  | 2.51 µM (active)
CCC(=O)Nc1sc(C(=O)N2CCCCC2)c(C)c1C#N |  | 4.47 µM (active)
Cc1cc(-c2ccc(/C=N/n3cnnc3)o2)c([N+](=O)[O-])cc1C |  | 10 µM (active)
COC(=O)C1=C(C(=O)OC)[C@@H]2Nc3ccccc3[C@@]23C[C@@H](C(=O)OC)N(S(=O)(=O)c2ccc([N+](=O)[O-])cc2)C3=N1 | -10.9% | 
Cc1cnc(NC(=O)CSc2nnc(C)s2)s1 | -0.21% | 
COc1ccc(Cl)cc1-n1c(C)cc(C(=O)OCC(=O)N2CC(=O)Nc3ccccc32)c1C | -10% | 
CC(=O)Nc1cc(C(=O)O)ccc1S(=O)(=O)c1ccc(Cl)cc1 | -9.11% | 
Cc1cccc(-c2nc3ccccc3c(=O)n2NC(=O)Cc2ccc(Cl)cc2)c1 | -9.37% | 

Compound | activity change, negative = inhibition | Potency
COc1cc(OC)cc(C(=O)NCCSCc2ccco2)c1 |  | 20 µM (active)
COc1ccccc1-n1c(C)nc2cc(C(=O)NCc3ccc4c(c3)OCO4)ccc21 | -21.3% | 
COCCCNC(=O)COc1cc(C)c(Cl)c(C)c1 | -21.9% | 
O=C(NCc1cccs1)C(=O)NCC1OCCCN1S(=O)(=O)c1ccc(F)cc1 (centres undefined) | -5.48% | 
O=C(Nc1ccc2c(c1)OCCO2)c1ccncc1 | -1.78% | 
O=C(NCCc1ccccc1)c1ccc(NC2=NC3CS(=O)(=O)CC3S2)cc1 (centres undefined) | -15.7% | 
O=C(NC1CCCC1)C(NS(=O)(=O)c1ccc(Br)s1)c1ccccc1 (centres undefined) | -1.61% | 
O=C(/C=C/c1cccs1)NCc1cccnc1 | -9.43% | 
C=CCOC(=O)NC(c1ccc(F)c(F)c1)C(C(=O)COC)C(=O)OC (centres undefined) | -10.1% and -9.32% | 
C=CCn1c(SCc2ccc(Cl)c(Cl)c2)nnc1C(CO)NC(=O)c1ccc(OC)cc1 (centres undefined) | -18.7% | 
CCOc1cc(-c2noc(CCC(=O)N3CCOCC3)n2)ccc1OC | -8.81% | 
CCCCNC(=O)C(=O)c1ccccc1NC(C)=O | -11.5% | 
Cc1c(Cl)cccc1NC(=O)CC1SC(=NCC2CCCO2)NC1=O (centres undefined) | -12.3% | 
Cc1ccc(C(=O)N2CCCC2)c(F)c1F |  | 10 µM (active)
c1ccc2c(c1)CSc1sccc1C2=C1CCNCC1 | -1.18% | 
O=C(NCCN1CCOCC1)c1cc(Sc2cccc(Cl)c2)nc2ccccc12 | -1.7% | 
CN(C)c1ccc(/C=N/N(Cc2ccccc2)c2ccccc2)cc1 | -11.9% | 
COc1ccccc1N1CCN(C(=O)c2cc(-c3ccc(Cl)c(Cl)c3)on2)CC1 | -13.7% | 
COc1ccc(C(=O)NNC(=S)NC(=O)c2ccccc2[N+](=O)[O-])cc1 | -1.33% | 
COc1ccc(-c2[nH]ncc2/C=N/NC(=O)c2cc(Br)ccc2O)c(OC)c1 | -16.3% | 
Cc1ccc2[nH]c(C(=O)O)c(NC(=O)c3ccccc3[N+](=O)[O-])c2c1 | -8.36% | 
